Some structures have more than one record in an assay (separate samples or runs), and their calls can disagree. Calls of active or inactive are those of the source. How the source made its calls: active means hit-call score of the fitted dose curve at least 0.9, where 1 is the maximum; inactive means score below 0.9.
test: ATG_FoxO_CIS: Attagene CIS-FACTORIAL HepG2 Assay for human Forkhead box O (FoxO) (AID 2282943); conditions: HepG2 Attagene cis-reporter, FoxO element, mRNA; actives raise or lower the signal
Procedure: ATG_CIS is a cell-based, multiplexed-readout assay that uses HepG2, a human liver cell line, with measurements taken at 24 hours after chemical dosing in a 24-well plate.ATG_FoxO_CIS is one of 52 assay component(s) measured or calculated from the ATG_CIS assay. It is designed to make measurements of mRNA induction, a form of inducible reporter, as detected with fluorescence intensity signals by Reverse transcription polymerase chain reaction (RT-PCR) and Capillary electrophoresis technology.Data from the assay component ATG_FoxO_CIS was analyzed into 1 assay endpoint. This assay endpoint, ATG_FoxO_CIS, was analyzed with bidirectional fitting relative to DMSO as the negative control and baseline of activity. Using a type of inducible reporter, measures of mRNA for gain or loss-of-signal activity can be used to understand the reporter gene at the transcription factor-level as they relate to the gene FOXO1 and FOXO3. Furthermore, this assay endpoint can be referred to as a primary readout, because this assay has produced multiple assay endpoints where this one serves a reporter gene function. To generalize the intended target to other relatable targets, this assay endpoint is annotated to the dna binding intended target family, where the subfamily is forkhead box protein.
Human liver HepG2 cells are transiently transfected with multiple reporter transcription units (MRTUs) in 6-well plates using FuGene 6 reagent (Roche; 3 ml FuGene/1 mg DNA). The MRTU constructs are regulated by a cis-regulating element (promoter). […] A major difference between the CIS and TRANS system is that in CIS activities of endogenous TFs are measured, whereas the TRANS assay evaluates changes in activities of exogenous, chimeric NR-Gal4 proteins. […] At the end of 24 hour incubation, total RNA was isolated using TriZol reagent (Invitrogen). The isolated RNA is then reverse-transcribed using oligo(dT) primer and Mo-MLV reverse transcriptase (Invitrogen) with DNAse I (Ambion) treatment for 30 min. The one-tenth of the produced cDNA was amplified by PCR using Taq DNA polymerase (Invitrogen) and two reporter sequence-specific primers. The PCR products were fluorescently labeled by primer extension with 6-arboxyfluorescein (6-FAM) 5'-labeled reporter sequence-specific primer (2 min at 95 C, 20 s at 68 C and 10 min at 72 C) and these products were digested with 5U of HpaI (New England Biolabs) for 2h at 37 C. The fragments were purified using Qiaquick PCR columns (Qiagen), analyzed on an ABI 3130xL genetic analyzer (Applied Biosystems) with peak positions identified by using a set of X-rhodamine (ROX)-labeled MapMarker1000 molecular weight standards (BioVentures). The raw capillary electrophoresis data was processed using Attagraph software (Attagene).

| Structure (SMILES) | outcome | AC50 |
| --- | --- | --- |
| c1ccc2c(c1)-c1cccc3cccc-2c13 | inactive | – |
| CCCCCCCCCCCCCN1CC(C)OC(C)C1 (stereo not given) | inactive | – |
| Clc1ccc(Cl)c(Cl)c1 | inactive | – |
| CCCCCOC(=O)c1ccccc1C(=O)OCCCCC | inactive | – |
| Clc1ccc(C(c2ccc(Cl)cc2)C(Cl)Cl)cc1 | inactive | – |
| O=C(O)C1C2CCC(O2)C1C(=O)O (stereo not given) | inactive | – |
| Nc1ccc(N=Nc2ccccc2)cc1 | inactive | – |
| Cc1ccc([N+](=O)[O-])cc1 | inactive | – |
| CCNS(=O)(=O)C(F)(F)C(F)(F)C(F)(F)C(F)(F)C(F)(F)C(F)(F)C(F)(F)C(F)(F)F | inactive | – |
| c1ccc2c(c1)oc1ccccc12 | inactive | – |
| ClCCOCCCl | inactive | – |
| O=Cc1ccco1 | inactive | – |
| Nc1ccc(Cc2ccc(N)cc2)cc1 | inactive | – |
| Oc1ccccc1Cl | inactive | – |
| CCCCOC(=O)c1ccccc1C(=O)OCc1ccccc1 | inactive | – |
| c1ccc(C2CO2)cc1 (stereo not given) | inactive | – |
| C[C@]12C=CC3=C4CCC(=O)C=C4CC[C@H]3[C@@H]1CC[C@@H]2O | inactive | 30.2 µM (active) |
| O=[N+]([O-])c1ccc(Oc2ccc(Cl)cc2Cl)cc1 | inactive | – |
| CCCCC(CC)COC(=O)c1ccc(C(=O)OCC(CC)CCCC)c(C(=O)OCC(CC)CCCC)c1 (stereo not given) | inactive | – |
| [Cl-].[Cl-].[Hg+2] | inactive | – |

| Structure (SMILES) | outcome | AC50 |
| --- | --- | --- |
| CCCCCCCCOC(=O)c1ccc(C(=O)OCCCCCCCC)c(C(=O)OCCCCCCCC)c1 | inactive | – |
| c1ccc(N=Nc2ccccc2)cc1 | inactive | – |
| ClC1=C(Cl)C2(Cl)C3C(Cl)C=CC3C1(Cl)C2(Cl)Cl (stereo not given) | inactive | – |
| CCCCCCCCn1sccc1=O | – | 18.3 µM (active) |
| CS(=O)(=O)NC(=O)c1cc(Oc2ccc(C(F)(F)F)cc2Cl)ccc1[N+](=O)[O-] | inactive | – |
| CCCSC(=O)N(CCC)CCC | inactive | – |
| CCC[CH2][Sn]([Cl])([CH2]CCC)[CH2]CCC | inactive | – |
| C=CCc1ccc2c(c1)OCO2 | inactive | – |
| Clc1ccc(C(c2ccc(Cl)cc2)C(Cl)(Cl)Cl)cc1 | inactive | – |
| COc1cc(C=O)cc2c1[C@H](COC(N)=O)[C@]1(OC(C)=O)ON2C[C@H]2[C@@H]1N2C(C)=O | – | 58.9 µM (active) |
| CC(C)(C)C(O)(CCc1ccc(Cl)cc1)Cn1cncn1 (stereo not given) | inactive | – |
| N#CC(Br)Br | inactive | – |
| Cc1ccc(N)c(N)c1 | inactive | – |
| CCN(CC)CCO | inactive | – |
| CN(C)[C@@H]1C(=O)C(C(N)=O)=C(O)[C@@]2(O)C(=O)C3=C(O)c4c(O)cccc4[C@@](C)(O)[C@H]3C[C@@H]12 | inactive | – |
| CC(C)(OOC(C)(C)c1ccccc1)c1ccccc1 | inactive | – |
| Cc1ccc(N=C=O)cc1N=C=O | inactive | – |
| O=C(Nc1ccccc1)c1ccccc1I | inactive | – |
| CC(C)(C)OOC(=O)c1ccccc1 | – | 156 µM (active) |
